The sequences below were run on RARb:RXRa (NR concentration 270 nM, RXRa partner concentration 90 nM) (assay: PBM binding z-score (relative to random genomic background probes); higher = stronger binding; sequences stand for … in GC…GCGATTGACAGCGTAGAATGAAGG).
In short: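 Binding buffer was PBS pH 7.4 with 2% milk, 0.02% Triton X-100, 1 mM DTT, 0.2 mg/mL BSA and 0.4 mg/ml salmon testes DNA. In it, ligand-free nuclear receptor dimers were incubated 1 h on custom Agilent 4×180K protein-binding microarrays carrying double-stranded probes. Antibodies against each partner (one per run) detected binding, and z-scores were calculated against random background probes after regression normalization of scanned fluorescence.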

Going from TCTTGTAGATCAAGCAGGTTAATAAAGCCTGAGT to CCAGACAGGTGAAAGGTACCTCAGTCTGGTACGC, the PBM binding z-score rises from -0.0389 to 0.786.

Compared with CGTCCAAGGGCATAGGAGGTCAGTGAAGACAGAT, CAAACTAGGTCACGATAGGTCAAAGTCGAATGAC is higher in PBM binding z-score: 3.53 for the first, 4.88 for the second.

First: TCTCGGAGGACACCAAGGTCAGAGCTTTCCAGAG
Second: TCATATAGGTAAAGGTGAAAGGCGAACGATATGA
The PBM binding z-score of the first is higher: 3.27 for the first, 1.99 for the second.

Going from CGAACGAGGGCATGAGTTGATCGCAAATGCCGAT to GCTCCTAGGTCAACTGATGGTCAGCTAAAGCTCG, the PBM binding z-score rises from 1.86 to 4.35.

Compared with AGTCAAAGTTCATCTAGCTAACGTAAGATATGCT, TTTCCAAGGTGAGCTGAGGTCGTTGATCCAACTC is lower in PBM binding z-score: 4.79 for the first, 2.1 for the second.

Compared with CCTAGCAGGCCAATCTGGGTTACTCAAGGCTTGA, TCTGCTAGGTCAGTAGGTCAGCTAACGAGCTGCC is higher in PBM binding z-score: 0.268 for the first, 3.79 for the second.

Compared with CGTCCAAGGTCAAGGACAGTGAAAGAGACTCGAA, CTCAAAAGGTCGTGCTCAGGTGAGTATACCAAAC is lower in PBM binding z-score: 5.22 for the first, 4.03 for the second.

Compared with ACTAGAAGGCCAAGTTTGGGTCACTCAAACAAAG, GCAGACAGGTGAGACGCAGGTAACTCAGGGTGGC is lower in PBM binding z-score: 2.71 for the first, 0.422 for the second.

Going from ACTAGCAGGCCAAGGGTCAATCAAGATTAGTCCG to AGTGAAAGTTCATCTAGGTAACGTAAGATATGCT, the PBM binding z-score rises from 3.33 to 4.63.

First: CAAACTAGGTCACAGGAAGGTCAAAGTCCGCATG
Second: CGTCCAACGTCAATGCTAGGTCAGTGAAAGCATT
The PBM binding z-score of the first is higher: 4.93 for the first, 1.33 for the second.

First: AATGCAGGGTCACTAGGCCAGAGTAGGTACGAAT
Second: ACTGACAGGTGAGTGAAGGTAACTCAGCTGGACG
The PBM binding z-score of the first is higher: 4.13 for the first, 0.482 for the second.

Compared with ACTATTAGTCGACTTAGGGCAACCGATACGACGC, TCATATAGGTAAATGCTAAGTGAAAGTCCGATCT is lower in PBM binding z-score: 0.711 for the first, 0.453 for the second.

Going from CCTCGGAGGACGACAGGAGGTCAGAGCTGCCAGA to CCGACTGAGGCAAGGTTACCATAACGCACAGCCA, the PBM binding z-score falls from 2.18 to 0.904.

Going from TTACCAAGGTGAAAGGTCGTCGATGCACGCCTTG to CGAACTAAGTCAAGGACAGTGAATCTCCGCACGC, the PBM binding z-score falls from 3.27 to 0.556.

First: CGTCTAAGGTCAGAGAGGTCAGTGAATGCCGAGT
Second: TGAATGAGGTGATAAGATCAGGGAACGTTGCAAA
The PBM binding z-score of the first is higher: 5.56 for the first, 0.351 for the second.

First: CCTAGCAGGCCAGGGTCACTGAAGCATTTCGCTT
Second: TTATATAGGTAAACAGGTGAAAGTCCGTAAGTTA
The PBM binding z-score of the first is higher: 2.55 for the first, 0.687 for the second.

Compared with TAGCCTAGGTCCGATCGGGCCAGTATACGCTATA, AGAACGAGGGCAGGCTGAGTTGATAGCAGAGTAG is higher in PBM binding z-score: -1 for the first, 1.63 for the second.

First: GCTTACGGGTCAAAGATTATAGCATGAATAGAAT
Second: TCTAGCAGGCCACAGGGTCACTCAAGAGGTACGG
The PBM binding z-score of the first is higher: 3.39 for the first, 2.63 for the second.

First: TAGCCTAGGTCACTGGGCCAGTATAGTACGCATC
Second: TTACCAAGATGAAGGTCGTTGATCCCTCTGTAGA
The PBM binding z-score of the first is higher: 3.91 for the first, 0.617 for the second.

Compared with GATATAGGGTCAAGGCCAGAGTACGCGTATTGAT, GCGAATGGGGCAAAGCAGGTTACCATAAGGTTGG is lower in PBM binding z-score: 4.62 for the first, 1.1 for the second.

Source: the supplement of paper PMC6555819
